Results on 64 compounds are retold here after PubChem BioAssay AID2315 (National Center for Advancing Translational Sciences (NCATS), 2010).

Screen size: about 290,000 compounds; about 27,000 (9.3%) were called active. The full list was thinned out, with actives kept by preference. Values without a mark were called inactive. Cut-off read from the data, not from the text of the source: active = inhibition mostly above about 28% (no sharp cut-off); inactive = mostly below about 43%.

This assay can be described thus: A qHTS for Small Molecule Inhibitors of Shiga Toxin. Note: 0% is about no effect. The conditions noted are these: Vero cells, Shiga toxin protein synthesis inhibition reporter; at 38.7 µM, active compounds read high. (In general: In qHTS, concentration-response curves come from the screen itself.)
For `Cc1cccc(C)c1OC(=O)CSc1nnc(-c2ccccc2)o1`, the inhibition was -1.97%.
As to `O=C(Nc1nnc(S(=O)(=O)N2CCCCCC2)s1)c1cccc(Br)c1`, the inhibition was -2.66%.
The same measure for `Cc1ccc(CC2(O)CCN(CCOc3ccc(O)cc3)CC2)cc1`: -5.63%; for `CC(=O)c1sc(NC(=O)CCCOc2ccccc2C)nc1C`: -15.8%.
For `O=C(CN(C(=O)c1nsc(Cl)c1Cl)c1cccc(F)c1)NC1CCCC1`, the inhibition is -1.89%.
The result for `NC(=O)C1CCN(C(=O)c2ccc3c(=O)n(Cc4cccc(Br)c4)c(=S)[nH]c3c2)CC1` reads 0.712%; that for `Cn1c(=O)[nH]c(=O)c2c1nc(N1CCN(C(c3ccccc3)c3ccccc3)CC1)n2CCO`, -11.3%; that for `Cc1cc(C)nc(NS(=O)(=O)c2ccc(N/C=C\C(=O)c3cccs3)cc2)n1`, 97.2% (active).
As to `Cc1ccc(Cn2ncc3c4sc(C)cc4n(C)c3c2=O)c(C)c1`, the inhibition was -2.93%.
The result for `Cc1cc(C)cc(NC(=O)NC2CCCCCCC2)c1` reads 14.2%.
The result for `CCOC(=O)C1CCN(S(=O)(=O)c2ccc3c(c2)N(C(C)=O)CCO3)CC1` reads 15.1%; that for `O=C(Nc1ccccc1N1CCCC1)c1ccc2ccccc2c1`, 58.1%.
The same measure for `Fc1ccccc1OCCSc1nc2ccccc2o1`: 110% (active); for `CCOCCCNc1c(CC)c(C)c(C#N)c2nc3ccccc3n12`: -5.72%; for `O=C(COC(=O)c1ccc(Cl)nc1)NCc1cccs1`: -3.54%.
For `O=C(COC(=O)/C=C/c1cccs1)NC1CCCCC1`, the inhibition was 10.6%.
The result for `O=C(Nc1ccccc1N1CCOCC1)c1csc2c1CCCC2` reads 11.3%.
The result for `COc1ccc(CNC(=O)C(C)n2nc(C)c3c(C)n(-c4ccccc4)nc3c2=O)c(OC)c1` (centres undefined) reads -6.6%.
Consider `COc1ccccc1C(=O)Oc1ccc(N2C(=O)CCC2=O)cc1`, for which the inhibition is -6.4%.
The result for `COc1ccc(C(=O)N[C@H](C(=O)NCc2ccccc2)C(C)C)cc1` reads 2.84%; that for `Cc1ccc2nc(-c3ccc(Br)cc3)cn2c1`, 23.9% (active).
Take `O=C(Nc1cccc(F)c1)c1coc(=O)c(Br)c1`: the inhibition was -10.4%.
As to `COc1ccccc1CCNS(=O)(=O)c1cn(C)nc1C`, the inhibition was -8.83%.
The same measure for `Cc1ccc(S(=O)(=O)N(Cc2ccccc2)c2ccccn2)cc1[N+](=O)[O-]`: 5.85%; for `NC(=O)COC(=O)c1ccc2c(c1)C(=O)N(Cc1ccco1)C2=O`: -6.38%.
Take `O=C(NC1=NCCS1)[C@H](Cc1ccccc1)N1C(=O)c2ccccc2C1=O`: the inhibition was -5.83%.
The same measure for `Cc1ccc(CN2CCCOCCS2(=O)=O)cc1`: -6.69%.
The same measure for `CCNC(=O)c1sccc1-n1cccc1`: -7.99%.
The same measure for `COC(=O)c1ccc(NCC(=O)N2CCCCCC2)cc1`: 110% (active).
Consider `CCOC(=O)CSc1nc2ccc(C)cc2n2cnnc12`, for which the inhibition is 9.64%.
With `O=C(CCc1nnc2ccc(NCc3ccco3)nn12)Nc1cc(F)ccc1F`, the inhibition was -6.06%.
Regarding `O=C(N/N=C/c1ccccc1O)/C(=C/c1ccccc1)CCO`, the inhibition was 51.6% (active).
The same measure for `Cc1cc(OCC(=O)NCC(O)c2ccccc2)c2c(C)c(C)c(=O)oc2c1` (centres undefined): 0.938%; for `CCOC(=O)c1sc2nc(SC)nc(-c3ccccc3)c2c1N`: -14%.
Turning to `CCc1cc2c(=O)c(-c3ccc(F)cc3)c(C(F)(F)F)oc2cc1OCC(=O)O`, the inhibition is 5.27%.
For the compound `COc1cc(/C=N/n2c(C)n[nH]c2=S)ccc1OCc1ccccc1`, the inhibition is -16.6% (active).
The same measure for `COc1ccc(-c2cn3ccsc3n2)cc1`: 43.6% (active).
The same measure for `O=[N+]([O-])c1ccccc1NCc1ccccc1Cl`: 8.89%; for `COc1ccc(N2C(=O)C(CC(=O)Nc3ccccc3)N(Cc3ccc(OC)c(OC)c3)C2=O)cc1` (centres undefined): 40.7%; for `O=C(OCc1ccc([N+](=O)[O-])cc1)C1CC(=O)N(Cc2ccccc2Cl)C1` (centres undefined): -0.893%.
With `COc1ccc2c(c1)c1nc3n(c(=O)c1n2CC(=O)Nc1ccccc1)CCS3`, the inhibition is 10.6%.
The same measure for `Cc1cccc(NC(=O)CSc2nc3[nH]ncc3c(=O)[nH]2)c1`: -11.6%.
Regarding `COCCCNC(=O)CNC(=O)c1nn(-c2ccc(OC)cc2)c(=O)c2ccccc12`, the inhibition was -3.74%.
As for `Cc1cc(NC(=O)CSc2nnnn2-c2ccc(F)cc2)no1`, the inhibition is 24.2%.
With `COCCn1c(SCC(=O)Nc2cc(Cl)ccc2OC)nc2c(c1=O)SC(C)C2` (centres undefined), the inhibition was 4.22%.
The result for `CC(C)NC(=O)C(=O)N/N=C/c1ccco1` reads -4.96%.
The same measure for `NC(=O)COc1ccccc1C(=O)NC12CC3CC(CC(C3)C1)C2`: -4.22%.
With `Cn1nnnc1SCC(=O)Nc1nc2ccccc2s1`, the inhibition was 25.2%.
The same measure for `O=C(CCC1CCCC1)N=C1SC2CS(=O)(=O)CC2N1Cc1ccccc1` (centres undefined): 14.2%; for `CC(C)c1ccc(C(=O)NCCCc2ccccc2)cc1`: 60.6% (active).
Turning to `CN(c1ccc(O)cc1)c1nc(-c2cccnc2)cs1`, the inhibition is 64.4% (active).
In the case of `CCN(CC)S(=O)(=O)c1ccc(C)c(NC(=O)COc2ccc(Br)cc2Cl)c1`, the inhibition was -7.98%.
As for `O=C(NCCc1ccccc1)C1CC1`, the inhibition is 8.81%.
`Nc1ccc(-c2nnc(-c3ccc(-c4ccccc4)cc3)o2)cc1`: the inhibition was 63.4% (active).
For `CC(=O)Nc1cccc(C(=O)Nc2nc(C)cs2)c1`, the inhibition is 42.6%.
In the case of `CCOc1ccc(OCC)c(NC(=O)CCS(=O)(=O)c2ccc(C)cc2)c1`, the inhibition is -3.57%.
The same measure for `COC(=O)c1ccc(COC(=O)c2cnccn2)cc1`: 5.86%; for `O=C(COC(=O)c1cccs1)NCc1cccs1`: 40% (active).
Turning to `C=CCN1CN(S(=O)(=O)c2ccc(OC)cc2)c2nc3ccccc3nc21`, the inhibition was 8.86%.
The same measure for `COc1ccc(NS(=O)(=O)c2cccc3nsnc23)cc1Cl`: -3.74%.
The result for `O=C(NCCCN1CCOCC1)c1ccc2c(c1)N(Cc1cccc(F)c1)C(=O)c1ccccc1S2` reads -12.3%.
The result for `CN1CCN(c2ccc(NC(=O)c3ccccc3)cc2)CC1` reads 47.5% (active); that for `Cc1cccc([C@@H]2[C@@H]3C(=O)N(Cc4ccccc4)C(=O)[C@@H]3[C@]3(C)C(=O)N(c4ccc(Br)cc4)C(=O)N23)c1`, 10.9%; that for `COc1cc(NC(=O)NCC2CCN(Cc3ccc(C)cc3)CC2)cc(OC)c1OC`, 19.7%.

A word on the inhibition: it is the change of the read-out against control, counted positive when it falls.
